3 compounds from PubChem BioAssay (EPA / NIEHS) can be followed below.

What all share (conditions): mRNA level, 48 h; actives raise or lower the signal
Read-out in experiment [1]: Nuclear factor NF-kappa-B p105 subunit (Homo sapiens) (UniProt P19838)
Briefly: LTEA_HepaRG_NFKB1: Life Technologies and Expression Analysis (LTEA) Assay for Nuclear Factor Kappa B Subunit 1 (NFKB1) using HepaRG (AID 2283521).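 Note: TaqMan qRT-PCR transcript normalised to ACTB GAPDH and POLR2A housekeeping genes.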 An outline of the steps:
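Human HepaRG cells receive eight half-log concentrations, highest 100 uM, for 48 h. NFKB1 expression is then quantified by qRT-PCR and analysed for up- or down-regulation relative to 0.5% DMSO vehicle.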

Read-out in experiment [2]: Phosphatase and tensin (PTEN), PTEN (gene 5728)
Nature of the experiment: LTEA_HepaRG_PTEN: Life Technologies and Expression Analysis (LTEA) Assay for Phosphatase and tensin (PTEN) using HepaRG (AID 2283523). The gist of the method: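 HepaRG cells, 48 h after plating, exposed in duplicate for 48 h in serum-free induction medium to 8 half-log concentrations up to 100 uM (0.5% DMSO). PTEN mRNA by qRT-PCR, normalized to ACTB, GAPDH, POLR2A; bidirectional fit versus DMSO.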

Read-out in experiment [3]: solute carrier (SLC22A1), SLC22A1 (gene 6580)
Briefly: LTEA_HepaRG_SLC22A1: Life Technologies and Expression Analysis (LTEA) Assay for solute carrier (SLC22A1) using HepaRG (AID 2283524). An outline of the steps: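 Differentiated human HepaRG cells in serum-free induction medium, exposed 48 h in duplicate to 8-point half-log series from 100 µM top in 0.5% DMSO. SLC22A1 mRNA by TaqMan qRT-PCR normalized to ACTB, GAPDH, POLR2A; bidirectional fit versus DMSO.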

Read-out in experiment [4]: Pyruvate Dehydrogenase Kinase 4 (PDK4), PDK4 (gene 5166)
Nature of the experiment: LTEA_HepaRG_PDK4: Life Technologies and Expression Analysis (LTEA) Assay for Pyruvate Dehydrogenase Kinase 4 (PDK4) using HepaRG (AID 2283525). An outline of the steps:
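HepaRG cells plated 48 h, then switched to serum-free induction medium and exposed in duplicate for 48 h to 8 half-log concentrations from 100 uM in 0.5% DMSO. PDK4 mRNA measured by qRT-PCR, normalized to ACTB, GAPDH and POLR2A; bidirectional fit versus DMSO.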

Read-out in experiment [5]: NAD(P)H dehydrogenase [quinone] 1 (NQO1), NQO1 (gene 1728)
Briefly: LTEA_HepaRG_NQO1: Life Technologies and Expression Analysis (LTEA) Assay for NAD(P)H dehydrogenase [quinone] 1 (NQO1) using HepaRG (AID 2283526). The gist of the method:
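Human HepaRG hepatic cells received chemicals for 48 h in serum-free induction medium with 0.5% DMSO, up to 100 uM. Expression was assessed by TaqMan qRT-PCR against housekeeping controls and fitted bidirectionally against DMSO.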

Read-out in experiment [6]: Nuclear factor erythroid 2-related factor 2 (Homo sapiens) (UniProt Q16236)
Briefly: LTEA_HepaRG_NFE2L2: Life Technologies and Expression Analysis (LTEA) Assay for Nuclear factor erythroid 2-related factor 2 (NFE2L2) Transcription Factor using HepaRG (AID 2283527).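 Note: TaqMan qRT-PCR transcript level normalised to ACTB GAPDH and POLR2A housekeeping genes.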 The gist of the method: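 Differentiated human HepaRG cells, serum-free induction medium, exposed 48 h in duplicate to eight half-log concentrations up to 100 uM in 0.5% DMSO. NFE2L2 mRNA by Fluidigm TaqMan qRT-PCR, normalised to ACTB, GAPDH, POLR2A; bidirectional change versus DMSO.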

Read-out in experiment [7]: succinate dehydrogenase complex iron sulfur subunit B (SDHB), SDHB (gene 6390)
Briefly: LTEA_HepaRG_SDHB: Life Technologies and Expression Analysis (LTEA) Assay for succinate dehydrogenase complex iron sulfur subunit B (SDHB) using HepaRG (AID 2283528). The gist of the method:
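A human HepaRG culture in serum-free induction medium received test chemicals for 48 h over an eight-point range capped at 100 uM. SDHB expression change was quantified by qRT-PCR.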

Read-out in experiment [8]: Signal transducer and activator of transcription 3 (Homo sapiens) (UniProt P40763)
Briefly: LTEA_HepaRG_STAT3: Life Technologies and Expression Analysis (LTEA) Assay for Signal transducer and activator of transcription (STAT3) using HepaRG (AID 2283529). The gist of the method:
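Differentiated HepaRG cells, serum-free induction medium, dosed 48 h in duplicate, 8 half-log concentrations from 100 uM in 0.5% DMSO. STAT3 mRNA by qRT-PCR, normalised to ACTB, GAPDH, POLR2A; bidirectional fit versus DMSO.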

Read-out in experiment [9]: solute carrier (SLCO1B1), SLCO1B1 (gene 10599)
Briefly: LTEA_HepaRG_SLCO1B1: Life Technologies and Expression Analysis (LTEA) Assay for solute carrier (SLCO1B1) using HepaRG (AID 2283530). An outline of the steps:
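Gain or loss of SLCO1B1 mRNA is fitted against the 0.5% DMSO vehicle in human HepaRG liver cells treated 48 h at up to 100 uM in half-log steps. Expression comes from qRT-PCR normalized to endogenous controls.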

Read-out in experiment [10]: sulfotransferase 2A1 (SULT2A1), SULT2A1 (gene 6822)
Nature of the experiment: LTEA_HepaRG_SULT2A1: Life Technologies and Expression Analysis (LTEA) Assay for sulfotransferase 2A1 (SULT2A1) using HepaRG (AID 2283531). The gist of the method:
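Cells were plated and cultured 48 h, switched to serum-free induction medium, then dosed in duplicate for 48 h (8 concentrations, max 100 uM). RNA was isolated and SULT2A1 expression measured by qRT-PCR; gain or loss of signal fitted relative to DMSO.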

Read-out in experiment [11]: Transforming Growth Factor (TGFB1), TGFB1 (gene 7040)
Briefly: LTEA_HepaRG_TGFB1: Life Technologies and Expression Analysis (LTEA) Assay for Transforming Growth Factor (TGFB1) Transporter using HepaRG (AID 2283533). The gist of the method: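 Expression change of TGFB1 in human HepaRG cells is measured after a 48 h chemical exposure, up to 100 uM in 0.5% DMSO vehicle. Curves are fitted in both directions relative to the DMSO baseline.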

Read-out in another experiment: TIMP1, TIMP1 (gene 7076)
Briefly: LTEA_HepaRG_TIMP1: Life Technologies and Expression Analysis (LTEA) Assay for TIMP1 using HepaRG (AID 2283534).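 Note: TaqMan qRT-PCR signal normalized to ACTB GAPDH and POLR2A housekeeping genes.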 An outline of the steps:
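We dosed human liver HepaRG cultures for 48 hours with up to 100 uM test chemical and measured TIMP1 expression by qRT-PCR. Activity in either direction is fitted relative to the 0.5% DMSO vehicle.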

Read-out in experiment [12]: Tumor necrosis factor receptor 1 (TNFRSF1A), TNFRSF1A (gene 7132)
Briefly: LTEA_HepaRG_TNFRSF1A: Life Technologies and Expression Analysis (LTEA) Assay for Tumor necrosis factor receptor 1 (TNFRSF1A) using HepaRG (AID 2283535). The gist of the method:
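Expression of TNFRSF1A in human HepaRG liver cells was measured by qRT-PCR 48 h after chemical dosing (maximum 100 uM). Bidirectional curve fitting used 0.5% DMSO as baseline.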

Read-out in experiment [13]: Thyroid Hormone Responsive (THRSP), THRSP (gene 7069)
Nature of the experiment: LTEA_HepaRG_THRSP: Life Technologies and Expression Analysis (LTEA) Assay for Thyroid Hormone Responsive (THRSP) using HepaRG (AID 2283536). An outline of the steps:
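Differentiated HepaRG cells treated 48 h in serum-free induction medium with 8 half-log concentrations up to 100 uM (0.5% DMSO), duplicates. THRSP mRNA by TaqMan qRT-PCR normalised to ACTB, GAPDH, POLR2A; bidirectional fit versus DMSO.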

Read-out in experiment [14]: UDP glucuronosyltransferase (UGT1A1), UGT1A1 (gene 54658)
Nature of the experiment: LTEA_HepaRG_UGT1A1: Life Technologies and Expression Analysis (LTEA) Assay for UDP glucuronosyltransferase (UGT1A1) using HepaRG (AID 2283538). The gist of the method:
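Human liver HepaRG cultures receive test chemical for 48 h, up to 100 uM in 0.5% DMSO, with phenobarbital induction controls. UGT1A1 mRNA is measured by qRT-PCR and normalized to ACTB, GAPDH and POLR2A.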

Read-out in experiment [15]: UDP glucuronosyltransferase (UGT1A6), UGT1A6 (gene 54578)
Nature of the experiment: LTEA_HepaRG_UGT1A6: Life Technologies and Expression Analysis (LTEA) Assay for UDP glucuronosyltransferase (UGT1A6) using HepaRG (AID 2283539). An outline of the steps:
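Endpoint is UGT1A6 transcript induction or loss in a human liver cell line, quantified by TaqMan qRT-PCR 48 h after dosing. Concentrations ran from 100 uM downward in half-log steps in 0.5% DMSO; activity was fitted in both directions versus vehicle.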

Read-out in experiment [16]: X-box binding protein 1 (XBP1), XBP1 (gene 7494)
Nature of the experiment: LTEA_HepaRG_XBP1: Life Technologies and Expression Analysis (LTEA) Assay for X-box binding protein 1 (XBP1) using HepaRG (AID 2283540). The gist of the method:
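Human HepaRG monolayers receive test chemical for 48 h across an eight-point half-log series starting at 100 uM. XBP1 mRNA gain or loss is scored against DMSO by qRT-PCR.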

Read-out in experiment [17]: Transforming Growth Factor (TGFA), TGFA (gene 7039)
Briefly: LTEA_HepaRG_TGFA: Life Technologies and Expression Analysis (LTEA) Assay for Transforming Growth Factor (TGFA) using HepaRG (AID 2283532). The gist of the method:
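Differentiated HepaRG cells exposed 48 hours in serum-free induction medium, 0.5% DMSO vehicle, 8-point half-log series from 100 uM, in duplicate. TGFA mRNA by TaqMan qRT-PCR, normalised to ACTB, GAPDH, POLR2A; bidirectional fit versus DMSO.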

Read-out in experiment [18]: Cellular tumor antigen p53 (Homo sapiens) (UniProt P04637)
Nature of the experiment: LTEA_HepaRG_TP53: Life Technologies and Expression Analysis (LTEA) Assay for Tumor Protein P53 (TP53) using HepaRG (AID 2283537). An outline of the steps:
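Gain or loss of TP53 mRNA signal is scored relative to 0.5% DMSO after 48 h chemical treatment of HepaRG liver cells, tested in duplicate at eight half-log concentrations up to 100 uM.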

Activity calls are given as the source filed them. Rule for the calls: active = hit-call score of the fitted dose curve at least 0.9, where 1 is the maximum; inactive = score below 0.9.

Chain of Signal transducer and activator of transcription 3 (Homo sapiens) (P40763 whole entry, looked up): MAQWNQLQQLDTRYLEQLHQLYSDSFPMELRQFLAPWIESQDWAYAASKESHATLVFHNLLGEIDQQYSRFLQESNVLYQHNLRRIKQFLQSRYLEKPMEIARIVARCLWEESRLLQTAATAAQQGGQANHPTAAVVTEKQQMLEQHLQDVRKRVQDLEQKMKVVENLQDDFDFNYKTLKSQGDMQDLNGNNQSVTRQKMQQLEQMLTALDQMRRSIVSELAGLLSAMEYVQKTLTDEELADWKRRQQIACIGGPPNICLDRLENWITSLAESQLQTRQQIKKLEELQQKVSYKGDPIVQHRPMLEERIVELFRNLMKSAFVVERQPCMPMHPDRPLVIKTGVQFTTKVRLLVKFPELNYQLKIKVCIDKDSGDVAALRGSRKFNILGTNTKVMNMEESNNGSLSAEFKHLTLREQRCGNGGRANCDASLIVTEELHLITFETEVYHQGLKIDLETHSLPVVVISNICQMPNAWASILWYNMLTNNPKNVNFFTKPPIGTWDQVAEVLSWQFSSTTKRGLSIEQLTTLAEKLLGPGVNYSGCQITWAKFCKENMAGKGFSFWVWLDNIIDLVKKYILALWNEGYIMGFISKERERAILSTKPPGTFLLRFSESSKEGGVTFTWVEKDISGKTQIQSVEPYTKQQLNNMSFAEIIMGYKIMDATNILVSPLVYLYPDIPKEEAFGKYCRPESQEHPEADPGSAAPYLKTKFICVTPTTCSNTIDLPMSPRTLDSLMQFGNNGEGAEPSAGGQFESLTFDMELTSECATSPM
Chain of Nuclear factor erythroid 2-related factor 2 (Homo sapiens) (Q16236 whole entry, looked up): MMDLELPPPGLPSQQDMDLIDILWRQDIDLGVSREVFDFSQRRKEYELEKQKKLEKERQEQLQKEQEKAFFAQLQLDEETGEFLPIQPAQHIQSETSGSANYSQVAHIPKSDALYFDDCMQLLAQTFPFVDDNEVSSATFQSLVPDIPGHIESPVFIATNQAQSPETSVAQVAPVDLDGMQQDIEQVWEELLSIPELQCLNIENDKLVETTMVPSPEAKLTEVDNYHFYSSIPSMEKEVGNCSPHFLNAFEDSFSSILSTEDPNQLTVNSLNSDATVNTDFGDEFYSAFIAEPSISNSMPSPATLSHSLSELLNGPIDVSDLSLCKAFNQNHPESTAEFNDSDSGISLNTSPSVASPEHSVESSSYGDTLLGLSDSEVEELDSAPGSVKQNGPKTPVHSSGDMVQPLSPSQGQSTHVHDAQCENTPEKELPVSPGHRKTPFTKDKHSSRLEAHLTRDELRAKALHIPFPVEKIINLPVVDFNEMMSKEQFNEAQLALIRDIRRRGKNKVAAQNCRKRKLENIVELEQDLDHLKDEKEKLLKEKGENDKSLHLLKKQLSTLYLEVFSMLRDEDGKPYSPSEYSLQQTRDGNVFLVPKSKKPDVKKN
Chain of Cellular tumor antigen p53 (Homo sapiens) (P04637 whole entry, looked up): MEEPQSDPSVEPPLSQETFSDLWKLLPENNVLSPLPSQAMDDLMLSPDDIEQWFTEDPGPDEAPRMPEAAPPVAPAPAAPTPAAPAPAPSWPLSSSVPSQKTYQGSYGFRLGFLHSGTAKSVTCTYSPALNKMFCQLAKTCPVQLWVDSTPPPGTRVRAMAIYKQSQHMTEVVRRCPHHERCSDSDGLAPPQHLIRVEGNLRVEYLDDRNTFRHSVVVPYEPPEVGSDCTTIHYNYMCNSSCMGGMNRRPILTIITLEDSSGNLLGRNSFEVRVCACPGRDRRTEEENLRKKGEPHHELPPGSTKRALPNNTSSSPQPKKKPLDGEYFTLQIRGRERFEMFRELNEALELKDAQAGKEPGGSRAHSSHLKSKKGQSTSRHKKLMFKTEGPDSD
Chain of Nuclear factor NF-kappa-B p105 subunit (Homo sapiens) (P19838 whole entry, looked up): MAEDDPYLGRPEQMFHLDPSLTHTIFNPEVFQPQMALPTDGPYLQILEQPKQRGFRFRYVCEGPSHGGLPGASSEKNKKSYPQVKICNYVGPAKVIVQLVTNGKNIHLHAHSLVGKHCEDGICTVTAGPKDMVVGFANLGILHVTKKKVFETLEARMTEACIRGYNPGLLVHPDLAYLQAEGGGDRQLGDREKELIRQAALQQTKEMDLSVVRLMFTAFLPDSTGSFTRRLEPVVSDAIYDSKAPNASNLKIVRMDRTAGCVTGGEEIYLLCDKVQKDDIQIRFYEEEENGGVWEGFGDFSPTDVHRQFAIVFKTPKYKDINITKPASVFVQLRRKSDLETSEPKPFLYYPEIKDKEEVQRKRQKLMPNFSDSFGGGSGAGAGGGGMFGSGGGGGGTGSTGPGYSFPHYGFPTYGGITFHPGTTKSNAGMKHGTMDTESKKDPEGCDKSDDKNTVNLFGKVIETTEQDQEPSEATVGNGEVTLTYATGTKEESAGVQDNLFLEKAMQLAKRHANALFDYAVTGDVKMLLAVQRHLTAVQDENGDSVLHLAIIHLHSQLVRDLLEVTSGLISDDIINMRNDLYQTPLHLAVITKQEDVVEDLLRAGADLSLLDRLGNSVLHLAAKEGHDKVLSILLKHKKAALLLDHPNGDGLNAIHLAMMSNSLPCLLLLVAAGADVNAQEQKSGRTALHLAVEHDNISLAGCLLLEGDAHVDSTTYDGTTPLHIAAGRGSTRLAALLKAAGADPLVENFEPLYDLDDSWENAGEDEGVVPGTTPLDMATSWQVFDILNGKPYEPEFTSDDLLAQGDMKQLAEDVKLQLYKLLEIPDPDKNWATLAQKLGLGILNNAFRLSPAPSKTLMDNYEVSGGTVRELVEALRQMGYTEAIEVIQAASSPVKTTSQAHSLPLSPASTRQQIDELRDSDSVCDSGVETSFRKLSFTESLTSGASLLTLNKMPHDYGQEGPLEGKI

In the case of `C=C(C)C(=O)OCCC(F)(F)C(F)(F)C(F)(F)C(F)(F)C(F)(F)C(F)(F)F`, the compound was classed as inactive in experiment [1], in [2], in experiment [3], in experiment [5], in experiment [6] and in experiment [7]. For the same compound, the outcome in [8] was “inactive”; in [9], “inactive”; in experiment [10] it was “inactive”; in [11], “inactive”; in the experiment with TIMP1, TIMP1 (gene 7076), “inactive”; in [12], “inactive”. Besides, the compound was called inactive in experiment [13], in experiment [14], in experiment [15] and in [16]. The AC50 in [4] was 14 µM (active).

Regarding `OC1CCCCC1`, the call in experiment [2], in experiment [3], in [4], in experiment [5], in experiment [6] and in experiment [7] was inactive. Besides, the outcome in experiment [8] is “inactive”; in experiment [9], “inactive”; in [10], “inactive”; in [17], “inactive”; in experiment [11], “inactive”; with TIMP1, TIMP1 (gene 7076), “inactive”. The outcome in experiment [12], in experiment [13], in experiment [14], in experiment [15] and in experiment [16] was inactive.

For the compound `CCCOC(=O)c1ccc(O)cc1`, the compound was called inactive in [2], in [3], in [4], in experiment [5], in experiment [6] and in experiment [7]. Moreover, the outcome in experiment [8] is “inactive”; in experiment [9], “inactive”; in [10] it was “inactive”; in experiment [11], “inactive”; with TIMP1, TIMP1 (gene 7076) it was “inactive”; in experiment [13], “inactive”. Besides, the call in experiment [18], in experiment [14], in [15] and in experiment [16] was inactive. For the same compound, the AC50 in experiment [12] was 779 nM (active).

What is called AC50 is the concentration at which the activity in the assay is half-maximal.
